For experiment [1], the target named is Lysosomal acid glucosylceramidase (Homo sapiens) (UniProt P04062). As to the kind of experiment: Glucocerebrosidase-p2 (AID 348; in the data active = potency below about 10 µM; also: potency is read from the fitted curve at half-maximal effect). Particulars: purified GBA, blue fluorogenic substrate, 40 min. The essentials: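 Compounds titrated from 0.6 nM upwards against 0.2 nM enzyme in pH 5.9 citric acid/KH2PO4, taurocholate, tween-20; blue fluorogenic substrate 80 uM, 40 min room temperature, stopped and read Ex 365/Em 440 for AC50.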
Sequence of Lysosomal acid glucosylceramidase (Homo sapiens) (P04062 whole entry, looked up): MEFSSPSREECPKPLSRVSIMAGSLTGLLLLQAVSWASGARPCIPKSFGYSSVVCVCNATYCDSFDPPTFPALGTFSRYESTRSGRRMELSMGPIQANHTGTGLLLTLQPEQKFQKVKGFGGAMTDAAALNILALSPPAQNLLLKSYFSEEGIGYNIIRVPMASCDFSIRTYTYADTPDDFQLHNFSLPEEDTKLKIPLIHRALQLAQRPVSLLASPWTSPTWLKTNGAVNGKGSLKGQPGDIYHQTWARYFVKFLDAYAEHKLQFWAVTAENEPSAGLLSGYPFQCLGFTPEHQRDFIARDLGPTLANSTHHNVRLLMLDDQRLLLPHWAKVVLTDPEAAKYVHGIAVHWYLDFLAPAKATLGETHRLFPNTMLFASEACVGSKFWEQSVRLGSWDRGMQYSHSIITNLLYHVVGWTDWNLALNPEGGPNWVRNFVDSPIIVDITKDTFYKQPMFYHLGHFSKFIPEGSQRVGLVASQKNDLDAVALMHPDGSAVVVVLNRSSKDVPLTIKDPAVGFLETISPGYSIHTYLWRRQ

Experiment [2] is described as follows: AP1 Signaling Pathway (AID 357).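 Also: ME-180 reporter cells stimulated with EGF at its EC50 level; % is scaled to controls: 0 for no effect and ±100 for the full control effect.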 The conditions noted are these: ME-180 AP-1-bla reporter, EGF-induced, beta-lactamase ratio, 5 h; at 7.69 µM (top of the series) unless noted. The essentials:
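Modulation of EGF-driven AP-1 transcription was assessed with a beta-lactamase reporter in ME-180 cells. Compound and EC50 EGF were co-incubated 5 hours at 37 °C before 2.5-hour CCF4 loading at room temperature and dual-emission reading.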

Experiment [3] concerns the target Cytochrome P450 1A2 (Homo sapiens) (UniProt P05177). As to the kind of experiment: p450-cyp1a2 (AID 410; calls by dose curve; also: potency is read from the fitted curve at half-maximal effect;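 as to activity change, negative = inhibition: -100% = full effect of reference inhibitor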). Particulars: recombinant CYP1A2, luciferin-ME demethylation, luminescence; series mostly up to 11.4 µM. In outline: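 Luminescent readout of luciferin formed from Luciferin-ME by human CYP1A2; data normalized against complete inhibition by 57 uM furafylline. Enzyme 20nM, substrate 100uM at Km, 100mM KPO4 buffer, 60 min reaction at room temperature.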

The nature of experiment [4]: NFAT Signaling Pathway (AID 444).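 Also: carbachol stimulus at about its EC50 of 1 µM final; % is scaled to controls: 0 for no effect and ±100 for the full control effect.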 The conditions noted are these: Jurkat NFAT-bla M1, carbachol, beta-lactamase ratio, 5 h; at 7.69 µM (top of the series) unless noted. The essentials:
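Jurkat cells carrying an NFAT-driven β-lactamase reporter and co-transfected muscarinic M1 receptor were treated with compound plus carbachol (1 uM final, an EC50 level) for 5 h at 37 °C. CCF4 loading followed for 1 h at RT; 460/530 nm ratio gave %activity.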

Experiment [5] is described as follows: Stat Signaling Pathway (AID 446).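 Also: ME-180 cervical cancer cells given 40 pM IL-6 alongside compound; SIE-controlled beta-lactamase reporter measured as 460/530 nm FRET emission ratio; % is scaled to controls: 0 for no effect and ±100 for the full control effect.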 Particulars: ME-180 SIE beta-lactamase reporter, IL-6 stimulated, 5 h; at 7.69 µM (top of the series) unless noted. The essentials:
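ME-180 cells carrying a SIE-driven beta-lactamase reporter are stimulated with 40 pM IL-6 for 5 h at 37C in the presence of compound. The 460/530 nm FRET substrate ratio is read after 2.5 h at RT. Data are normalised to 300 pM IL-6 and to 125 nM JAK inhibitor controls.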

For experiment [6], the target named is Glucocorticoid receptor (Homo sapiens) (UniProt P04150). Kind of experiment: GR-GFP Redistribution (AID 450;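 active = compounds whose dose series gives a full or clear partial fitted curve of increased nuclear translocation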; also: potency is read from the fitted curve at half-maximal effect). Particulars: U2OS GR-GFP nuclear translocation, laser cytometry, 2 h.
Sequence of Glucocorticoid receptor (Homo sapiens) (P04150 whole entry, looked up, the tested form may be a part): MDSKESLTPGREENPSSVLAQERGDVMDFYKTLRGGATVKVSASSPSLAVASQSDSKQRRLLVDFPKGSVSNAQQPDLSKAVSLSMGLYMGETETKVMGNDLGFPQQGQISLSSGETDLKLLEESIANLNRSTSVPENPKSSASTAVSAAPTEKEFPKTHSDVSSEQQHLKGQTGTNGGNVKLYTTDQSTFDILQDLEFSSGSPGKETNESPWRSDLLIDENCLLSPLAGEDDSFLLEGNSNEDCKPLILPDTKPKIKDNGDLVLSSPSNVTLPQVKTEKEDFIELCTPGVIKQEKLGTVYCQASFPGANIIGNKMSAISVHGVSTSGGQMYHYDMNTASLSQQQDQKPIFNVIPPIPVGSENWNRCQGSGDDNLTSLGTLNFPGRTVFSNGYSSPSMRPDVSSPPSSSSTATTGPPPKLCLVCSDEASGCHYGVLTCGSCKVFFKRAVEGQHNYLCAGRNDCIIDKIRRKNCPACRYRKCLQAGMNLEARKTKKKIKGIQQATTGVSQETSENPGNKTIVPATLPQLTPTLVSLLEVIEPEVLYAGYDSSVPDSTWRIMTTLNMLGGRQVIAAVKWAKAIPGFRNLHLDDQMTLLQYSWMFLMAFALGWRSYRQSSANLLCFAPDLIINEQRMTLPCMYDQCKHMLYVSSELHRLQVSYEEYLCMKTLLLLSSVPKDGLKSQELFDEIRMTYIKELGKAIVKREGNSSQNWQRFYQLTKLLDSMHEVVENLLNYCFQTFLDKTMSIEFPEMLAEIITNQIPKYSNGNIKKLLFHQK
Experiment [7] shares this target. As to the kind of experiment: GR-EFC Redistribution (AID 451; calls by dose curve; also: potency is read from the fitted curve at half-maximal effect). The conditions noted are these: CHO-K1 GR-EFC translocation, beta-gal luminescence, 2 h. In outline: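 CHO-K1 cells stably expressing nuclear-localized β-gal enzyme acceptor and GR fused C-terminally to the enzyme donor fragment; ligand-driven nuclear translocation restores β-gal by complementation. Compounds titrated up to 46 uM final, 2 h at 37 °C; luminescence read.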

Experiment [8] deals with Mitogen-activated protein kinase 10 (Mus musculus) (UniProt Q61831). As to the kind of experiment: JNK3 AlphaScreen Assay (AID 530).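 Also: kinase came from lysate of stimulated human HepG2 cells; signal reports phosphorylation of biotinylated GST-cJun 1-79 at Ser73 with 10 µM ATP; % is scaled to controls: 0 for no effect and ±100 for the full control effect.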 Particulars: JNK3 lysate, c-Jun phosphorylation; series mostly up to 11.4 µM. In outline:
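Inhibitors reduce antibody binding to phosphorylated biotin-cJun, lowering AlphaScreen luminescence. Lysates from HepG2 cells pre-activated by IL-1beta plus TNF-alpha supplied JNK3; compounds were titrated.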
Background: In Alpha technology, singlet oxygen from a donor bead excites a nearby acceptor bead.

Experiment [9] addresses 3',5'-cyclic-AMP phosphodiesterase 4B (Homo sapiens) (UniProt Q07343). As to the kind of experiment: qHTS Assay for Inhibitors of PDE-IV (AID 607; active = well fitted activation curve with a large enough effect in the main read-out, with a control signal flat, not every such curve was filed as active; also: % of control where 0% means no effect). Particulars: HEK293 ACTOne CNG channel cells, membrane potential fluorescence; series mostly up to 22.9 µM. The essentials:
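HEK293 ACTOne cells with CNG channel (1000/well), endogenous PDE4; membrane potential dye, compounds up to 22.9 uM final. Fluorescence Ex 535/Em 590; RO 20-1724 (100 uM final) as reference.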
For orientation: Quantitative high-throughput screening tests each substance at several concentrations.

The nature of experiment [10]: qHTS Assay for Identification of Small Molecule Agonists for Hypoxia Response Element Signaling Pathway (AID 914; active = well fitted activation curve with a large enough effect in the signal ratio, with a control signal flat, not every such curve was filed as active; the % refers to the signal ratio; also: % of control where 0% means no effect). Particulars: ME-180 (cervical carcinoma) HRE-bla reporter, beta-lactamase ratio, CoCl2, 17 h; activation: hits give high values. The essentials: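 Compounds in a titration series were added to ME-180 reporter cells alongside an EC50 level of CoCl2. After 17 hours, beta-lactamase activity was read as the 460nm/530nm emission ratio of CCF4, giving AC50 values.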

Experiment [11] deals with Cytochrome P450 2C19 (Homo sapiens) (UniProt P33261). As to the kind of experiment: qHTS Assay for Inhibitors and Substrates of Cytochrome P450 2C19 (AID 899; active = well fitted curve in the direction sought with a large enough effect; an effect the other way counts as inactive or inconclusive; also: % is scaled to controls: 0 for no effect and ±100 for the full control effect; nearly all actives have a fitted effect of over 60% in size). Particulars: recombinant CYP2C19, luciferin-H EGE luminescence; series mostly up to 11.4 µM. In outline: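 NADPH-dependent conversion of Luciferin-H EGE (10uM, at KM) by 5nM enzyme in 50mM KPO4, 60 min at 37C following 10 min compound preincubation. Stopped with luciferin detection buffer; luminescence read after 20 min.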
Sequence of Cytochrome P450 2C19 (Homo sapiens) (P33261 whole entry, looked up): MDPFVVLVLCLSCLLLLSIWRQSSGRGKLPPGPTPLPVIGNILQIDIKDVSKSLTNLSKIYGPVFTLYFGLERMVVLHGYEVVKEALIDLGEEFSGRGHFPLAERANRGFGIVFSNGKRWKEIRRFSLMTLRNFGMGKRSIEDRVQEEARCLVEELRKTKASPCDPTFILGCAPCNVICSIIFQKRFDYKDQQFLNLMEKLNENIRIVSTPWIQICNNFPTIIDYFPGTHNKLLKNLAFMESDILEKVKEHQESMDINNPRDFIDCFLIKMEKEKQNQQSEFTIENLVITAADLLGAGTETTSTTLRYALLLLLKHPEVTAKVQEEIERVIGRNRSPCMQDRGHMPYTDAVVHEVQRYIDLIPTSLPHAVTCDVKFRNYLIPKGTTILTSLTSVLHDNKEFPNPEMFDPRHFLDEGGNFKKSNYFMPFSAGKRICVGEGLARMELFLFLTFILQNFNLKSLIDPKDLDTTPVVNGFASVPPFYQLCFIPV

Experiment [12] deals with Cytochrome P450 3A4 (Homo sapiens) (UniProt P08684). As to the kind of experiment: qHTS Assay for Activators of Cytochrome P450 3A4 (AID 885; active = well fitted curve in the direction sought with a large enough effect; an effect the other way counts as inactive or inconclusive; also: nearly all actives have a fitted effect of over 65% in size). Particulars: recombinant CYP3A4, Luciferin-PPXE luminescence, 60 min; series mostly up to 11.4 µM. The essentials:
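Human CYP3A4 (20 nM) with Luciferin-PPXE at 25 uM (its KM) in 200 mM KPO4; 10 min compound preincubation, then NADPH regeneration and 60 min reaction at RT. Luciferin read by luminescence; normalized to 57 uM ketoconazole full inhibition.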

A number with no mark means an inactive call. Records with an inconclusive call do not appear. The source made the active and inactive calls. Unless noted, calls follow the shape of the dose curve; as a rule, active = well fitted curve in either direction with a large enough effect (not every such curve was filed as active); inconclusive = small, poorly fitted or top-dose-only effect, or another doubt; inactive = flat fitted curve, though single readings scatter. Some results are limits rather than exact numbers.

Sequence of 3',5'-cyclic-AMP phosphodiesterase 4B (Homo sapiens) (Q07343 whole entry, looked up): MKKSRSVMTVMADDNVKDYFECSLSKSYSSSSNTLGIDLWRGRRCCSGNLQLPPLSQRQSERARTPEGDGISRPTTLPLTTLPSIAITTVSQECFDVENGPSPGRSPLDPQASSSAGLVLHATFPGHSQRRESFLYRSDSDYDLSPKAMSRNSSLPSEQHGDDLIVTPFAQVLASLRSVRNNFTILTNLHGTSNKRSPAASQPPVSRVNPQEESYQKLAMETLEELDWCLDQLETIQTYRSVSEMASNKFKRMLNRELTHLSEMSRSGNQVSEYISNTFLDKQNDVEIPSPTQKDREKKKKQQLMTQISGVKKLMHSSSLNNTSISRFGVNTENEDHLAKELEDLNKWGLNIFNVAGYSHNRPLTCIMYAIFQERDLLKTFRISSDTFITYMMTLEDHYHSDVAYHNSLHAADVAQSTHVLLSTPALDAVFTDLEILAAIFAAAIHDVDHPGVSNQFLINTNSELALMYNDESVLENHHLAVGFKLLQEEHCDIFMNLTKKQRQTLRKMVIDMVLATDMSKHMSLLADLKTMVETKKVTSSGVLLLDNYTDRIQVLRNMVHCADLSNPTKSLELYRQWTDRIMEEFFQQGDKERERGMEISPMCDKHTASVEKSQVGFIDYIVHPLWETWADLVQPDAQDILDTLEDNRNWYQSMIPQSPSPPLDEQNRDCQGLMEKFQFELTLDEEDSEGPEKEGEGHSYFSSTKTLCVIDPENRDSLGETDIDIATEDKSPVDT
Sequence of Cytochrome P450 1A2 (Homo sapiens) (P05177 whole entry, looked up): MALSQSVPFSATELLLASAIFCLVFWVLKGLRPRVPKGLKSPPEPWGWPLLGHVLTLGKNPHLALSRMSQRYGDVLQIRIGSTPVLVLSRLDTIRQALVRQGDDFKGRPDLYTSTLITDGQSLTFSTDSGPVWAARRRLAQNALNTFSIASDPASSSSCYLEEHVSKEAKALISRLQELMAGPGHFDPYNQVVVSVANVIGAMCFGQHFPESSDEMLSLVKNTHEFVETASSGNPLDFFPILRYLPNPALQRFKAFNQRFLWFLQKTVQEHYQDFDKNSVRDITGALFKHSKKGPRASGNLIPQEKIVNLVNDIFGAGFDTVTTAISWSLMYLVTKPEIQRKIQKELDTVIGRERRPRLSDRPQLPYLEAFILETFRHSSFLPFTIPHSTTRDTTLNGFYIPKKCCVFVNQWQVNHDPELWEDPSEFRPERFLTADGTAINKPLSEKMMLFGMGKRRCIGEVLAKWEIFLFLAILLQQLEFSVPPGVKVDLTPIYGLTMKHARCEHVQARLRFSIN
Sequence of Cytochrome P450 3A4 (Homo sapiens) (P08684 whole entry, looked up): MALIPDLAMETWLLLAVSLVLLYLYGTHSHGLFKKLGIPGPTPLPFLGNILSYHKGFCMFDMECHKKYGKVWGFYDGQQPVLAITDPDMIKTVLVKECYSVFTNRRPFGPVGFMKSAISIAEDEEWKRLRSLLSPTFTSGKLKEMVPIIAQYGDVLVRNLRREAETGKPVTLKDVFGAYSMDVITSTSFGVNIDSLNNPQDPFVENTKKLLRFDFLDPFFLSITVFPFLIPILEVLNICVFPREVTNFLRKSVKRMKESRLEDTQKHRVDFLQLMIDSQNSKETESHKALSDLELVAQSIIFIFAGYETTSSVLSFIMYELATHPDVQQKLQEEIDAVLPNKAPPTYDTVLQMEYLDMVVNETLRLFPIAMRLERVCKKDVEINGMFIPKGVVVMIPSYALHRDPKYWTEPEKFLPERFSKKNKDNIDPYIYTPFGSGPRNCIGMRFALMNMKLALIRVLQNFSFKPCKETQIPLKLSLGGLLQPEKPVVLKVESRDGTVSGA

As for `O=C(O)C1(Nc2ccc(Cl)cc2)CCCC1`, the Potency was above 11.4 µM in experiment [1], above 46 µM in [6] and above 9.22 µM in experiment [7]. In addition, the activity change, negative = inhibition in [2] was -1.27%; in experiment [4], 7.56%. For the same compound, the Potency entry in experiment [3], in experiment [8] and in experiment [9] was “inactive” in each case. In addition, the activity, negative = inhibition in experiment [5] was 5.72%. The activation in experiment [10] was 0.664%.
Take `CC(=O)CC(=O)Nc1ccc2ccccc2c1`: the Potency is above 11.4 µM in [1], 2 µM (active) in experiment [3], above 46 µM in experiment [6] and above 9.22 µM in experiment [7]. For the same compound, the activity change, negative = inhibition was 6.48% in experiment [2] and 11.8% in [4]. In addition, in [5], the activity, negative = inhibition was 6.17%. Also, the Potency result in [8], in experiment [9] and in experiment [11] was “inactive” throughout.
As for `NCC[C@H](N)C(=O)O`, the figures for the Potency in [1], in experiment [6] and in [7] were above 11.4 µM, above 46 µM and above 9.22 µM, respectively. For the same compound, the values for the activity change, negative = inhibition in experiment [2], in experiment [3] and in experiment [4] were -2.63%, -8.9% [at 2.29 µM] and 8.74%, respectively. Also, the activity, negative = inhibition in experiment [5] was -3.44%. For the same compound, the Potency entry in [8] and in experiment [9] was “inactive” each time. Further, in [10], the activation is -6.29%.
`Cn1cnc([N+](=O)[O-])c1Sc1nc(N)nc2c1ncn2Cc1ccccc1`: the Potency in experiment [1] was above 11.4 µM; in experiment [3], 3.16 µM (active); in experiment [6], above 46 µM; in [7], above 9.22 µM. The activity change, negative = inhibition in experiment [2] is 0.181%; in [4] it was -1.11%. The activity, negative = inhibition in experiment [5] was 1.04%. Besides, the Potency result in experiment [8] and in experiment [9] was “inactive” in each case. The activation in experiment [10] was -1.88%.
Consider `CC(C)(Oc1ccc(-c2cccc3ccccc23)cc1)C(=O)O`, for which the Potency in experiment [1] is above 11.4 µM; in [6], above 46 µM; in experiment [7] it was above 9.22 µM. Further, the activity change, negative = inhibition in [2] is 2.76%; in [4] it was -8.87%. Also, the Potency result in experiment [3], in experiment [8], in experiment [9] and in [11] was “inactive” each time. Further, the activity, negative = inhibition in experiment [5] was 1.48%. In experiment [10], the activation was -19.2%.
As to `CC1=N[C@@](C)(COC(=O)[C@]2(C)N[C@](C)(CO)CO2)COC1=O`, the Potency is above 11.4 µM in experiment [1], above 46 µM in experiment [6] and above 9.22 µM in experiment [7]. For the same compound, the activity change, negative = inhibition in experiment [2] is 0.84%; in experiment [3], 6.9% [at 2.29 µM]; in [4], 9.08%. Further, the activity, negative = inhibition in experiment [5] was 6.3%. Further, the Potency result in experiment [8] and in experiment [9] was “inactive” in each case. In addition, the activation in experiment [10] was 5.98%.
Take `O[C@@H](COc1cccc2ccccc12)CN1CCOCC1`: the Potency was above 11.4 µM in [1], 3.98 µM (active) in [3], above 46 µM in experiment [6] and above 9.22 µM in experiment [7]. For the same compound, the activity change, negative = inhibition in [2] is 3.83%; in experiment [4] it was 4.33%. The activity, negative = inhibition in [5] is 3.7%. Besides, the Potency result in [8] and in [9] was “inactive” each time. Further, in experiment [10], the activation is 3.28%.
For the compound `CC(=O)O[C@]1(C)N=NC2(CCCCC2)O1`, the Potency in experiment [1] was above 11.4 µM; in [6] it was above 46 µM; in experiment [7] it was above 9.22 µM. Further, the figures for the activity change, negative = inhibition in [2] and in [4] were 0.791% and 3.95%, respectively. Besides, the Potency result in [3], in experiment [8] and in experiment [9] was “inactive” in each case. In addition, the activity, negative = inhibition in experiment [5] is 16.1%. Also, the activation in [10] is 14.3%.
As for `OCCCNCc1ccccn1`, the Potency was above 11.4 µM in [1], above 46 µM in experiment [6] and above 9.22 µM in experiment [7]. Further, the activity change, negative = inhibition is -3.7% in [2], -20% [at 2.29 µM] in [3] and 5.11% in experiment [4]. Also, the activity, negative = inhibition in experiment [5] was 5.98%. For the same compound, the Potency entry in experiment [8] and in experiment [9] was “inactive” in each case. Also, in experiment [10], the activation was 12.2%.
For the compound `FC(F)(F)c1nc(SCc2ccc(Cl)cc2)n[nH]1`, the Potency is above 11.4 µM in [1], above 46 µM in experiment [6] and above 9.22 µM in [7]. Moreover, the activity change, negative = inhibition in experiment [2] was 1.59%; in experiment [3] it was -18.8% [at 2.29 µM]; in [4] it was -9.79%. Further, in experiment [5], the activity, negative = inhibition was -0.49%. The Potency entry in [8] and in experiment [9] was “inactive” each time. Further, the activation in experiment [10] is 8.01%.
In the case of `C/C(=N/S(=O)(=O)c1ccc(Cl)c(Cl)c1)OCC(C)(C)C`, the Potency in [1] was above 11.4 µM; in [6] it was above 46 µM; in [7] it was above 9.22 µM. Besides, the figures for the activity change, negative = inhibition in [2] and in [4] were 2.66% and 20%, respectively. Moreover, the Potency entry in experiment [3], in [8] and in [9] was “inactive” throughout. The activity, negative = inhibition in experiment [5] is 1.9%. Also, in experiment [10], the activation is 8.96%.
`CCOC(=O)C1=C(C)NC(=O)N[C@@H]1c1coc2cc(C)cc(C)c2c1=O`: the Potency in experiment [1] was above 11.4 µM; in experiment [3], 2.51 µM (active); in experiment [6] it was above 46 µM; in [7], above 9.22 µM. The activity change, negative = inhibition was -13.4% in experiment [2] and 17.5% in experiment [4]. The activity, negative = inhibition in experiment [5] was -5.6%. Besides, the Potency result in [8] and in experiment [9] was “inactive” each time. For the same compound, the activation in [10] is 23.8%.
Take `O=C(O)C(Sc1ccc(Cl)cc1)Sc1ccc(Cl)cc1`: the results for the Potency in experiment [1], in experiment [6] and in [7] were above 11.4 µM, above 46 µM and above 9.22 µM, respectively. The activity change, negative = inhibition in experiment [2] is 0.225%; in experiment [3], -27.8% [at 2.29 µM]; in experiment [4], -19.6%. The activity, negative = inhibition in experiment [5] is -29.3%. For the same compound, the Potency entry in experiment [8] and in experiment [9] was “inactive” in each case. In addition, the activation in [10] is -0.83%.
In the case of `Nc1nc(-c2cccs2)cs1`, the Potency in [1] is above 11.4 µM; in experiment [6], above 46 µM; in experiment [7], above 9.22 µM. For the same compound, the figures for the activity change, negative = inhibition in experiment [2], in experiment [3] and in experiment [4] were 1.24%, -30.1% [at 2.29 µM] and 6.96%, respectively. Moreover, the activity, negative = inhibition in experiment [5] is 5.4%. For the same compound, the Potency result in experiment [9] and in experiment [12] was “inactive” throughout. For the same compound, the activation in [10] was -9.81%.
